Laboratory results: PubChem BioAssay AID652126 (The Scripps Research Institute Molecular Screening Center, 2013)
Several values for one entry are separate records, joined by “and”; a condition that tells them apart may be missing. Equal entries are not always repeated. In all, about 370,000 compounds went through this assay and about 3,700 (1%) were called active. This is one part of a sample in which actives are shown more often than they occur.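 The calls were made as follows: active = activation above the mean over all tested compounds plus 3 SD (cut at about 0.9% in these data); inactive = the rest.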 Where a structure was tested more than once in an assay, its records may differ in their call.

What follows are compounds tested on Nuclear hormone receptor DAF-12 (Strongyloides stercoralis) (assay: ssDAF-12 driven luciferase reporter activation – cell-based, luminescence, HEK293, GRIP1 co-expression, lit1-tk-luc, primary screen (AID 652126;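 also: 0% = DMSO-only wells and 100% = 3 µM delta7-dafachronic acid wells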)). Conditions: HEK293 ssDAF-12/GRIP1 lit1-tk-luc reporter, at 6.8 µM, stronger effect = higher value, % of 3 µM dafachronic acid response.

Row | Structure (SMILES) | activation
1 | CCOC(=O)[C@]12CCCCC/C=C\1N(Cc1ccc(OC)cc1)C(=O)[C@H]2CC(=O)N1CCOCC1 | -0.98% (inactive)
2 | CC1CCCCC1NC(=O)c1cc(=O)[nH]c2ccccc12 (centres undefined) | -0.66% (inactive)
3 | COC(=O)C1CCN(C(=O)c2cc(=O)[nH]c3ccccc23)CC1 | 1.33% (active)
4 | CCc1ccc2[nH]c(=O)c(Cc3ccccc3)c(O)c2c1 | -1.02% (inactive)
5 | COc1cccc(C(=O)NNS(=O)(=O)c2ccc(F)cc2)c1 | -1.09% (inactive)
6 | Cc1ccc(C(=O)C2CCN(CC(=O)NCCC(C)C)CC2)cc1 | -1.67% (inactive)
7 | CCC(C)(C)NC(=O)c1cc([N+](=O)[O-])ccc1N1CCCCC1 | -1.32% (inactive)
8 | O=C(Nc1ccc2c(c1)OCCO2)C1c2ccccc2OCC(=O)N1Cc1ccccn1 (centres undefined) | -0.32% (inactive)
9 | O=C(O)c1ccc([N+](=O)[O-])cc1Sc1ccsc1 | -1.44% (inactive)
10 | O=S(=O)(NC1CCCCC1)c1ccc(F)c2ccccc12 | -1.61% (inactive)
11 | COc1ccccc1C(=O)CSc1nnc(-c2ccccn2)n1-c1ccccc1 | -1.43% (inactive)
12 | CCOC(=O)C1CCN(S(=O)(=O)c2ccc3c(c2)N(C(C)=O)CCO3)CC1 | -1.19% (inactive)
13 | Cc1ccc(NC(=S)NNC(=O)CSc2nnc(SCc3ccccc3Cl)s2)cc1 | -1.2% (inactive)
14 | CCC(C)[C@@H](C(=O)OC)N(CCc1cn(Cc2ccccc2)nn1)S(=O)(=O)c1ccccc1Br (some centres undefined) | -1.79% (inactive)
15 | O=C(c1cnn(-c2ccc(Cl)cc2)c1)c1ccccc1O | 1.24% (active)
16 | Clc1ccc(-n2c(SC/C=C/c3ccccc3)nnc2-c2ccco2)cc1 | -1.68% (inactive)
17 | Nc1ccc(C(=O)Nc2ccccc2N)cc1 | 1.55% (active)
18 | C=C(C)C#CC(Cc1ccccc1)N(CC1CC1)/C(N)=N/C(=O)OCc1ccccc1 (centres undefined) | -1.98% (inactive)
19 | O=C(c1cc(-c2ccc(O)cc2)on1)N1CCOCC1 | 1.22% (active)
20 | COc1ccnc(NC(=S)N2CCN(c3ncc(C(F)(F)F)cc3Cl)CC2)c1 | -1.56% (inactive)
21 | CCN(CC)S(=O)(=O)c1ccc(NC(=O)c2cccnc2Cl)c(NC(=O)c2cccnc2Cl)c1 | -0.9% (inactive)
22 | Cc1cc(NS(=O)(=O)c2ccc(NC(=O)CSc3nnc(-c4ccc(C(C)(C)C)cc4)n3Cc3ccco3)cc2)nc(C)n1 | -1.29% (inactive)
23 | CCOC(=O)C1CCN(C(=O)C(C)(C)NC(=O)Nc2ccc(F)c(F)c2)CC1 | -1.1% (inactive)
24 | COc1cc(/C=C/C(=O)n2cnc3ccccc32)cc(OC)c1OC | -2.15% (inactive)

Row | Structure (SMILES) | activation
25 | O=c1[nH]c(CCl)nc2cc(-c3ccc(Cl)cc3)sc12 | 1.53% (active)
26 | O=C(CNS(=O)(=O)c1ccccc1F)N1CCN(c2ccccn2)CC1 | -1.72% (inactive)
27 | Cc1ccc(NC(=O)C2(N3CCC3=O)CCCCC2)cc1 | -0.98% (inactive)
28 | O=C(CSc1nc2sc3c(c2c(=O)n1-c1ccccc1)CCCC3)NN=Cc1ccc(OCc2ccccc2)cc1 | -0.96% (inactive)
29 | CN(C)c1cc(N)c2ccccc2n1 (tested in a mixture with another compound) | -0.25% (inactive)
30 | COC(=O)C(C)Oc1ccc2c(-c3cccc([N+](=O)[O-])c3)cc(=O)oc2c1 (centres undefined) | -1.35% (inactive)
31 | Nn1c(SCC(=O)Nc2nccs2)nnc1-c1ccco1 | 0.9% (active)
32 | CCC(C)(C)NC(=O)CN(C(=O)CCC(=O)Nc1cc(C)ccn1)c1ccc2c(c1)OCCO2 | -1.73% (inactive)
33 | CC(NC(=O)COC(=O)c1ccc2ccccc2n1)c1ccccc1 (centres undefined) | -0.49% (inactive)
34 | COc1ccc(/C=C(/NC(=O)c2ccco2)C(=O)Nc2ccc(C(C)=O)cc2)cc1 | -1.1% (inactive)
35 | NC(=O)Nc1ccccc1C(=O)NCCc1ccccc1 | 1.06% (active)
36 | O=C(NC(=S)Nc1cccc2c(O)cccc12)c1cccc(Br)c1 | -1.15% (inactive)
37 | FC(F)(F)c1ccc2c3n(nc2c1)CCN=C3c1ccc(Cl)cc1 | 1.01% (active)
38 | O=C(CCn1nnc2ccccc2c1=O)N[C@@H](Cc1c[nH]c2ccccc12)C(=O)O | -1.08% (inactive)
39 | O=C(Nc1cc(Cl)cc(Cl)c1)OCCN1CCCC12CCC(c1ccccc1)CC2 (centres undefined) | -1.99% (inactive)
40 | C[C@H]1[C@H](NC(=O)c2cccc(N(C)C)c2)CC[C@@]23CCCN2C(=O)CCC[C@@H]13 | -1.05% (inactive)
41 | O=C(NC(=O)c1ccccc1)Nc1ccccc1O | 2.39% (active)
42 | COCC(=O)N1CCc2ccc(NC(=O)c3ccccc3Cl)cc2C1 | -1.31% (inactive)
43 | c1coc(CCNc2ncnc3ccc(-c4ccc5c(c4)OCO5)cc23)c1 | -0.09% (inactive)
44 | Cn1c(NC(=O)c2ccccc2)nc2ccccc21 | 1.7% (active)
45 | COc1ccc(C2CC(c3cccs3)=Nc3ccccc3S2)cc1OC (centres undefined) | 1.64% (active)
46 | CCCOc1ccc(NC(=O)CC2C(=O)N(C)C(=S)N2Cc2ccc3c(c2)OCO3)cc1 (centres undefined) | -1.45% (inactive)
47 | FC(F)(F)c1cccc(Cn2ccc3ccc(-c4ccc5ccn(Cc6ccccc6)c5c4)cc32)c1 | -1.17% (inactive)
48 | N#CC(=C1SC=CS1)c1nc(-c2ccccc2)cs1 | 0.19% (inactive)

Row | Structure (SMILES) | activation
49 | CC(C)CNc1cccc2c1S(=O)(=O)N(Cc1cn(Cc3ccc(Cl)cc3)nn1)Cc1ccccc1O2 | -1.25% (inactive)
50 | Cn1c(NCc2cccnc2)nc2cc(-c3ccc(F)cc3)sc2c1=O | -1.06% (inactive)
51 | Cc1ccnc(Nc2nc3ccccc3s2)n1 | 1.25% (active)
52 | CC(C)c1ccc(N(C(=O)c2ccco2)C(C(=O)NC2CCCC2)c2cccnc2)cc1 (centres undefined) | -0.62% (inactive)
53 | O=S1(=O)c2ccc(Br)cc2OC[C@@H](Cc2ccccc2)N1Cc1cn(Cc2ccco2)nn1 | -1.35% (inactive)
54 | Cc1ccc(-c2nc(C3CCCN(S(=O)(=O)c4ccc(Br)s4)C3)no2)cc1 (centres undefined) | -1.49% (inactive)
55 | COc1ccc(C2Nc3ccccc3C(=O)N2Cc2cccs2)cc1COc1c(C)cccc1C (centres undefined) | -0.82% (inactive)
56 | COc1ccccc1CCNC(=O)C1CCN(c2nc(C)cc(C)n2)CC1 | -1.36% (inactive)
57 | CN(C)S(=O)(=O)c1cccc(C(=O)N/N=C\c2ccco2)c1 | -0.66% (inactive)
58 | Cc1ccc(OCc2nnc(SC/C=C/c3ccccc3)n2Cc2ccco2)cc1 | -1.7% (inactive)
59 | CCOC(=O)C1(Cc2ccccc2)CCN(Cc2cn(C(C)=O)c3ccccc23)CC1 | 0.62% (inactive)
60 | CC(=O)N1CCCN(C2=Nc3ccccc3Sc3ccccc32)CC1 | -1.69% (inactive)
61 | COc1cccc(-c2cnc(OC(C)(C)C)nc2OC(C)(C)C)c1 | -1.2% (inactive)
62 | COc1ccnc(Oc2ccccc2)n1 | -0.92% (inactive)
63 | CC(CNC(=O)c1ccc(N)cc1)NC(=O)c1ccc(N)cc1 (centres undefined) | -1.71% (inactive)
64 | CC(C)[C@@H]1NC(=O)c2cc([N+](=O)[O-])cc(I)c2NCCC[C@@H](C(=O)NC(CC(=O)O)C(N)=O)NC(=O)[C@H](CO)NC1=O (some centres undefined) | -1.32% (inactive)
65 | O=C(NCCc1c[nH]c2ccccc12)OCc1cn(-c2c(F)cccc2F)nn1 | -1.14% (inactive)
66 | Cc1cc(C)nc(NC(=S)N2CCN(c3ccc(C(F)(F)F)cn3)CC2)c1 | -1.63% (inactive)
67 | Cc1noc(C)c1/C=N/Nc1ccc2ccccc2n1 | 1.61% (active)
68 | Fc1ccccc1-c1cc2cc3c(cc2cn1)OCO3 | 0.96% (active)
69 | CCCCNC(=O)C[C@H]1C[C@@]2(C(=O)OC)C(=C[C@H](COCc3ccccc3)O[C@@H]2C)N(Cc2ccc(Cl)cc2Cl)C1=O | -1.35% (inactive)
70 | COC1=C[C@H](C(=O)NCCNC(C)=O)[C@H](C)[C@@H](c2ccccc2)CC1=O | -1.26% (inactive)
71 | Cc1ccc(NC(=O)Nc2cc(C)nn2-c2ccccc2)cc1 | -0.89% (inactive)
72 | CC(=O)Nc1ccc(S(=O)(=O)Nc2nccc(/C=C/c3ccccc3F)n2)cc1 | -0.24% (inactive)

Row | Structure (SMILES) | activation
73 | O=C(C1CCN(S(=O)(=O)c2ccccc2)CC1)N1CCN(C2CCCCC2)CC1 | -1.32% (inactive)
74 | CC1CCN(C(=O)CCNC(=O)c2ccccc2)CC1 | -0.14% (inactive)
75 | NNC(=O)C1CCCn2c1nc1sc3c(c1c2=O)CCCC3 (centres undefined) | 1.14% (active)
76 | S=C1NC(c2ccccc2)=NCN1c1ccc(Br)cc1 | -0.91% (inactive)
77 | COc1ccc(C(=O)OCC(=O)NCC2CCCO2)cc1[N+](=O)[O-] (centres undefined) | -1.82% (inactive)
78 | COc1ccccc1C(=O)N/C(=C/c1ccc2c(c1)OCO2)C(=O)Nc1cccc(C(=O)O)c1 | -0.63% (inactive)
79 | COc1cccc(-c2cc3nc(NCCOc4ccccc4Cl)n(C)c(=O)c3s2)c1 | -1.7% (inactive)
80 | COc1cccc(NC(=O)CC2C(=O)NCCN2C(=S)Nc2ccc(F)cc2)c1 (centres undefined) | -1.35% (inactive)
81 | Cc1ccccc1NC(=O)COC(=O)c1ccc(Sc2ncn[nH]2)c([N+](=O)[O-])c1 | -1.78% (inactive)
82 | CCC[C@H]1C(=O)CC[C@@]23CCCN2C(=O)CCC[C@@H]13 | -0.75% (inactive)
83 | CCOc1ccc(CCNC(=O)C2=C(C)C(=O)OC23CCC(C)CC3)cc1OCC (centres undefined) | -0.29% (inactive)
84 | Cc1cc(C)cc(NC(=O)N2CCC(N(C)CCC(C)C)CC2)c1 | -1.43% (inactive)
85 | Cc1nn(CCOc2ccccc2)c(=O)n1-c1ccccc1F | 1.79% (active)
86 | O=c1onc(-c2c(F)cccc2F)n1-c1ccccc1Cl | 1.01% (active)
87 | CCc1ccccc1NC(=O)CSc1nnc(-c2cccs2)o1 | -1.52% (inactive)
88 | CC(C)CSc1nnc(-c2cccnc2)n1Cc1ccccc1 | -1.35% (inactive)
89 | O=C(Nc1nc2ccc(Cl)cc2s1)c1cc(-c2ccc(Cl)cc2)nc2ccccc12 | 0.48% (inactive)
90 | Cc1ccc(-c2nnc(-n3nnc4ccccc43)c3ccccc23)cc1 | -1.26% (inactive)
91 | COC[C@@H]1CCCN1c1ccc2c(c1)O[C@H](C)CCN(C1CC1)S2(=O)=O | -1.91% (inactive)
92 | Oc1cccc2ccc(/C=C/c3ccc(Br)s3)nc12 | 1.49% (active)
93 | OC(COc1ccc2ccccc2c1)CN1CCOCC1 (centres undefined) | 0.96% (active) and -0.96% (inactive)
94 | COc1cccc(-c2nc3cc(C)ccc3o2)c1 | 2.34% (active)
